# Reference: PubChem BioAssay (NCATS)
# Records with an inconclusive call do not appear. The source made the active and inactive calls. Calls follow the shape of the dose curve; as a rule, active = well fitted curve in the direction sought with a large enough effect; inconclusive = small, poorly fitted or top-dose-only effect, or another doubt; inactive = no such curve, though single readings can be large; an effect the other way counts as inactive or inconclusive.
# Experiments:
# [1] = Quantitative High-Throughput drug screen in 47 multiple myeloma cell lines against the NCATS MIPE library collection: KMS26_JCRB cell viability assay (AID 1918975); also: nearly all actives have a fitted effect of over 45% in size
# Outline: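 Myeloma cell lines, 500 cells per well, exposed to MIPE 4.0 library compounds for 48 h at 37C, 5% CO2. Viability from ATP by CellTiter-Glo luminescence; normalised to DMSO (100%) and media-only (0%) wells.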
# [2] = Quantitative High-Throughput drug screen in 47 multiple myeloma cell lines against the NCATS MIPE library collection: MMM1_PLB cell viability assay (AID 1918976); also: nearly all actives have a fitted effect of over 35% in size
# Outline: (§1)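 ATP-based CellTiter-Glo luminescence after 48 h drug exposure (37 °C, 5% CO2) of 500 myeloma cells per well. DMSO-only wells set 100% viability, media-only wells 0%; MIPE 4.0 library added by pin tool.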
# [3] = Quantitative High-Throughput drug screen in 47 multiple myeloma cell lines against the NCATS MIPE library collection: MOLP8_DSMZ cell viability assay (AID 1918977); also: nearly all actives have a fitted effect of over 45% in size
# Outline: as §1
# [4] = Quantitative High-Throughput drug screen in 47 multiple myeloma cell lines against the NCATS MIPE library collection: MM1S_ATCC cell viability assay (AID 1918980); also: nearly all actives have a fitted effect of over 45% in size
# Outline: as §1
# [5] = Quantitative High-Throughput drug screen in 47 multiple myeloma cell lines against the NCATS MIPE library collection: LP1_DSMZ cell viability assay (AID 1918982); also: nearly all actives have a fitted effect of over 35% in size
# Outline: as §1
# [6] = Quantitative High-Throughput drug screen in 47 multiple myeloma cell lines against the NCATS MIPE library collection: KMS34_JCRB cell viability assay (AID 1918985); also: nearly all actives have a fitted effect of over 40% in size
# Outline: as §1
# [7] = Quantitative High-Throughput drug screen in 47 multiple myeloma cell lines against the NCATS MIPE library collection: OPM1_PLB cell viability assay (AID 1918989); also: nearly all actives have a fitted effect of over 40% in size
# Outline: as §1
# [8] = Quantitative High-Throughput drug screen in 47 multiple myeloma cell lines against the NCATS MIPE library collection: SKMM1_PLB cell viability assay (AID 1919863); conditions: SKMM1 myeloma viability, CellTiter-Glo ATP, 48 h; viability: active compounds read low; also: nearly all actives have a fitted effect of over 35% in size
# Outline: as §1
# [9] = Quantitative High-Throughput drug screen in 47 multiple myeloma cell lines against the NCATS MIPE library collection: U266_ATCC cell viability assay (AID 1919864); also: nearly all actives have a fitted effect of over 35% in size
# Outline: as §1
# [10] = Quantitative High-Throughput drug screen in 47 multiple myeloma cell lines against the NCATS MIPE library collection: VP6_DJ cell viability assay (AID 1919867); also: nearly all actives have a fitted effect of over 40% in size
# Outline: as §1
# [11] = Quantitative High-Throughput drug screen in 47 multiple myeloma cell lines against the NCATS MIPE library collection: OCIMY1_PLB cell viability assay (AID 1918979); also: nearly all actives have a fitted effect of over 35% in size
# Outline: as §1
# [12] = Quantitative High-Throughput drug screen in 47 multiple myeloma cell lines against the NCATS MIPE library collection: MM1R_ATCC cell viability assay (AID 1918981); also: nearly all actives have a fitted effect of over 35% in size
# Outline: as §1
# [13] = Quantitative High-Throughput drug screen in 47 multiple myeloma cell lines against the NCATS MIPE library collection: KMS28PE_JCRB cell viability assay (AID 1918983); also: nearly all actives have a fitted effect of over 35% in size
# Outline: as §1
# [14] = Quantitative High-Throughput drug screen in 47 multiple myeloma cell lines against the NCATS MIPE library collection: L363_DSMZ cell viability assay (AID 1918984); also: nearly all actives have a fitted effect of over 40% in size
# Outline: as §1
# [15] = Quantitative High-Throughput drug screen in 47 multiple myeloma cell lines against the NCATS MIPE library collection: OCIMY7_PLB cell viability assay (AID 1918987); also: nearly all actives have a fitted effect of over 65% in size
# Outline: as §1
# [16] = Quantitative High-Throughput drug screen in 47 multiple myeloma cell lines against the NCATS MIPE library collection: OCIMY5_PLB cell viability assay (AID 1918988); also: nearly all actives have a fitted effect of over 65% in size
# Outline: as §1
# [17] = Quantitative High-Throughput drug screen in 47 multiple myeloma cell lines against the NCATS MIPE library collection: XG6_PLB cell viability assay (AID 1919865); also: nearly all actives have a fitted effect of over 40% in size
# Outline: as §1
# [18] = Quantitative High-Throughput drug screen in 47 multiple myeloma cell lines against the NCATS MIPE library collection: XG1_PLB cell viability assay (AID 1919866); also: nearly all actives have a fitted effect of over 35% in size
# Outline: as §1
# [19] = Quantitative High-Throughput drug screen in 47 multiple myeloma cell lines against the NCATS MIPE library collection: NCIH929_DSMZ cell viability assay (AID 1918978); also: nearly all actives have a fitted effect of over 35% in size
# Outline: as §1
# Potency is read from the fitted curve at half-maximal effect.
SMILES,Potency [1],Potency [2],Potency [3],Potency [4],Potency [5],Potency [6],Potency [7],Potency [8],Potency [9],Potency [10],Potency [11],Potency [12],Potency [13],Potency [14],Potency [15],Potency [16],Potency [17],Potency [18],Potency [19]
Cc1ccc(S(=O)(=O)Nc2cc(Cl)ccc2C(=O)Nc2nc(-c3ccccc3)cs2)cc1,18.7 µM (active),7.43 µM (active),20.9 µM (active),14.8 µM (active),9.35 µM (active),20.9 µM (active),4.69 µM (active),16.6 µM (active),20.9 µM (active),6.62 µM (active),–,–,–,–,–,–,–,–,–
CC(C)c1ccccc1Cc1cc(C(=O)Nc2ccc(S(=O)(=O)c3ccccc3C(C)(C)C)cc2)c(O)c(O)c1O,9.35 µM (active),18.7 µM (active),13.2 µM (active),11.8 µM (active),–,–,9.35 µM (active),13.2 µM (active),–,5.26 µM (active),23.5 µM (active),10.5 µM (active),16.6 µM (active),inactive,4.69 µM (active),4.69 µM (active),7.43 µM (active),3.72 µM (active),–
CCCCOc1c(C(=O)c2c(F)cc(C)cc2F)cnc2n[nH]cc12,3.72 µM (active),5.26 µM (active),2.96 µM (active),2.09 µM (active),3.32 µM (active),2.35 µM (active),11.8 µM (active),5.26 µM (active),–,3.32 µM (active),–,3.72 µM (active),5.9 µM (active),3.32 µM (active),4.18 µM (active),4.18 µM (active),2.35 µM (active),2.96 µM (active),1.32 µM (active)
CCn1nnc2c(N3CCOCC3)nc(-c3ccc(NC(=O)Nc4ccc(C(=O)N5CCN(C)CC5)cc4)cc3)nc21,0.0418 µM (active),0.0332 µM (active),–,0.0332 µM (active),0.0469 µM (active),0.148 µM (active),0.0059 µM (active),0.059 µM (active),–,–,5.26 µM (active),0.0469 µM (active),0.0059 µM (active),–,3.72 µM (active),0.469 µM (active),–,–,0.0066 µM (active)
NC1(Cc2ccc(Cl)cc2)CCN(c2ncnc3[nH]ccc23)CC1,6.62 µM (active),0.526 µM (active),8.33 µM (active),1.87 µM (active),–,7.43 µM (active),1.48 µM (active),18.7 µM (active),20.9 µM (active),3.72 µM (active),–,5.9 µM (active),5.26 µM (active),1.87 µM (active),5.9 µM (active),9.35 µM (active),13.2 µM (active),3.72 µM (active),–
Cc1cc(Nc2cc(N3CCN(C)CC3)nc(Sc3ccc(NC(=O)C4CC4)cc3)n2)n[nH]1,14.8 µM (active),10.5 µM (active),5.9 µM (active),13.2 µM (active),–,–,5.9 µM (active),16.6 µM (active),16.6 µM (active),18.7 µM (active),–,16.6 µM (active),11.8 µM (active),–,0.296 µM (active),5.26 µM (active),13.2 µM (active),4.18 µM (active),5.9 µM (active)
